Rows were chosen to be rich in hits. Some 4% of all compounds tested hit in one or more screens of this group.
KKLEB tox: cytotoxicity in KKLEB CF airway cells, primary screen, cytotoxicity control for CF NF-kB inhibitor project, cell-based, uHTS, fluorescence assay plates; KKLEB CF airway cells viability, ATPlite luminescence, overnight; active compounds read low; cells stimulated with P. aeruginosa culture filtrate; activity change (cytotoxicity), % at 5 µM; 360,000 compounds, 0.36% hits;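 active = corrected activity change at or below -50% at 5 µM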
TROY signal inh: inhibitors of TROY-driven NF-kB signaling, primary screen, Q293 LMP1-TROYcd cells, NF-kB luciferase, uHTS. inhibition, % at 10 µM. AID 1347056, 2019. Q293 LMP1-TROYcd NF-kB luciferase reporter, 4 h. 360,000 compounds, 0.98% hits;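 active = compounds whose plate-normalised and pattern-corrected inhibition of the luciferase reporter signal at the single screening dose is 50% or more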
HIF-2a block: HIF-2a reporter inhibitors, primary screen, luminescence, 786-0 RCC cells. 360,000 compounds, 0.72% hits. 786-0 RCC cells HIF-2a reporter, luciferase luminescence, overnight. AID 624352, 2012. inhibition, % at 18.8 µM;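 active = inhibition of the luminescence signal of 40% or more relative to plate controls, in a single-dose primary screen at 18.75 µM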
Peg3 promoter: Peg3 promoter-driven luciferase inhibitors, primary screen, cell-based, HeLa, luciferase luminescence. HeLa PEG-Prom luciferase reporter, overnight. inhibition, % at 20 µM. 360,000 compounds, 1.7% hits. AID 588405, 2011;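 active = inhibition of at least 50% at 20 µM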
CF NFkB inh: inhibitors of PAF-induced NF-kB signaling, primary screen, cell-based, GFP fluorescence, uHTS. 360,000 compounds, 0.86% hits. inhibition, % at 5 µM. AID 588850, 2011. KKLEB NF-kB-GFP reporter, GFP fluorescence overnight;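 active = at least 50% inhibition at 5 µM, scaled per plate between neutral and stimulator controls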;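 note: PAF is a Pseudomonas aeruginosa culture filtrate used as stimulus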
TWEAK-Fn14 inh: inhibitors of TWEAK-Fn14 signaling, primary screen, luciferase reporter cells, uHTS. TWEAK-stimulated Fn14 reporter cells, luciferase luminescence, 8 h. AID 1159606, 2016. inhibition, % at 10 µM. 360,000 compounds, 2% hits; in the data active = inhibition above about 50%
CF NFkB inh conf: inhibitors of PAF-induced NF-kB signaling, retest, confirmation, cell-based, GFP fluorescence, single concentration; shares compounds with CF NFkB inh; KKLEB CF airway cells, overnight; inhibition, % at 5 µM; 1,300 compounds, 64% hits; AID 602472, 2012; in the data active = inhibition above about 40%;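 note: stimulus PAF is a Pseudomonas aeruginosa filtrate and not platelet activating factor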
Mdm2-MdmX confirm: retested Mdm2-MdmX interaction blockers, confirmation, cell-based, luminescence, single concentration, set 2. shares compounds with HIF-2a block. SaOS-2 split-luciferase Mdm2/MdmX complementation. inhibition, % at 8 µM. 740 compounds, 99% hits. AID 504601, 2011;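 active = mean inhibition of the luminescence signal across two replicates at or above 26 percent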
Target sequence (O15151 whole entry, looked up): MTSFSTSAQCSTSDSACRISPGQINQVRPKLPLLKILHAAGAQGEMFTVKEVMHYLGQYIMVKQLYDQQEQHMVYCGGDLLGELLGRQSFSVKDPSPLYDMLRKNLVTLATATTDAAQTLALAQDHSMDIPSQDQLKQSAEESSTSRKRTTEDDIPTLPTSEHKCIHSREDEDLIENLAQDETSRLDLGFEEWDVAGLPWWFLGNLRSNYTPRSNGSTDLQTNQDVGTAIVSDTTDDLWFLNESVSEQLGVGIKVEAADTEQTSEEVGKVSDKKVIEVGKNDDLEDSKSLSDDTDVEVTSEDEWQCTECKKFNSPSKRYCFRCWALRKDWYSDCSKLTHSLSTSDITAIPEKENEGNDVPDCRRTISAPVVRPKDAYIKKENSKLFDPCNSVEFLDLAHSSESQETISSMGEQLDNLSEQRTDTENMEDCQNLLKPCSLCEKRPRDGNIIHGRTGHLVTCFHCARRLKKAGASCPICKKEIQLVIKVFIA
Target sequence (Q00987 whole entry, looked up): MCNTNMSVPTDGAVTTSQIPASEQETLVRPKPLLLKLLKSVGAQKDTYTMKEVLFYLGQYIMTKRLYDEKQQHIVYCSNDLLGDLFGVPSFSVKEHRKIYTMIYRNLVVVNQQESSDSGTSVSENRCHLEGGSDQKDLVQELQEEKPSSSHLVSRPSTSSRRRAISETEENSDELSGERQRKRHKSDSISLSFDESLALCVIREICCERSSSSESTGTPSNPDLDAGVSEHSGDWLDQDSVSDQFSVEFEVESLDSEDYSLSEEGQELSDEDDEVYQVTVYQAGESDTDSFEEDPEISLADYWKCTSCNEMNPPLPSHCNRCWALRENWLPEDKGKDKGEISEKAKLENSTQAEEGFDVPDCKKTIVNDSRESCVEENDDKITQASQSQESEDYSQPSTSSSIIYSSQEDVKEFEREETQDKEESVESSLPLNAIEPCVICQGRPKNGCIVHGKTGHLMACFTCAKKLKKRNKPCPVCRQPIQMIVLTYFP
HIF-2a conf: HIF-2a reporter inhibitor retest, confirmation, luminescence, 786-0 RCC cells | 1,800 compounds, 56% hits | AID 651580, 2012 | shares compounds with HIF-2a block | HIF-2a luciferase reporter luminescence, overnight | inhibition, % at 18.8 µM;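 active = mean inhibition across four replicates of at least 40 percent at the single tested concentration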
HIF-1a cs: HIF-1a luciferase reporter signal reduction – MiaPaCa-2 cells, single concentration, counter-screen for HIF-2a inhibitor project, confirmation; MiaPaCa-2 HIF-1a luciferase reporter, desferoxamine, overnight; inhibition, % at 18.8 µM; shares compounds with HIF-2a block; 1,800 compounds, 72% hits;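 active = mean inhibition of the reporter signal across four replicates at the single tested dose of 50% or more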
Hits are given with their value.

Screening O=[N+]([O-])C1C(c2ccccc2)C12c1ccccc1-c1ccccc12 (configuration not stated) returned KKLEB tox inactive, TROY signal inh inactive, HIF-2a block 49, Peg3 promoter 53, CF NFkB inh 68, TWEAK-Fn14 inh 57, CF NFkB inh conf 46, HIF-2a conf 43 and HIF-1a cs inactive.
Screening Cc1nc2ccccn2c1C(=O)/C=C/c1cccc([N+](=O)[O-])c1 returned KKLEB tox inactive, TROY signal inh inactive, HIF-2a block 75, Peg3 promoter 102, CF NFkB inh 71, TWEAK-Fn14 inh 94, CF NFkB inh conf inactive, HIF-2a conf inactive and HIF-1a cs inactive.
`Cc1cc(C)c(C(=O)/C=C/c2ccc(C(C)C)cc2)c(=O)[nH]1` gave KKLEB tox inactive, TROY signal inh 55, HIF-2a block 59, Peg3 promoter 68, CF NFkB inh 59, TWEAK-Fn14 inh 93, CF NFkB inh conf 53, Mdm2-MdmX confirm 103, HIF-2a conf 53 and HIF-1a cs 102.
`Cc1nc2sc(C(N)=O)c(N)c2c2c1CCCC2` gave KKLEB tox inactive, TROY signal inh inactive, HIF-2a block inactive, Peg3 promoter inactive, CF NFkB inh 70, TWEAK-Fn14 inh inactive, CF NFkB inh conf 98 and Mdm2-MdmX confirm 92.
For O=C(O)c1ccccc1C=NN1CCCCCC1 the results were KKLEB tox inactive, TROY signal inh inactive, HIF-2a block inactive, Peg3 promoter inactive, CF NFkB inh inactive and TWEAK-Fn14 inh inactive.
`COC(=O)c1ccc2c(c1)C(C)(C)C(/C=C/c1ccccc1O)=[N+]2C` gave KKLEB tox inactive, TROY signal inh inactive, HIF-2a block 96, Peg3 promoter 105, CF NFkB inh 64, TWEAK-Fn14 inh 87, CF NFkB inh conf 97, Mdm2-MdmX confirm 103, HIF-2a conf 99 and HIF-1a cs 105.
Screening Cc1c(Cl)cccc1NC(=S)NCCc1ccc(Cl)cc1 returned KKLEB tox inactive, TROY signal inh inactive, HIF-2a block inactive, Peg3 promoter inactive, CF NFkB inh inactive and TWEAK-Fn14 inh inactive.
Cc1nc2ccccc2n1CC(O)COc1ccc(Br)cc1 (configuration not stated) was read as KKLEB tox inactive, TROY signal inh inactive, HIF-2a block inactive, Peg3 promoter inactive, CF NFkB inh inactive and TWEAK-Fn14 inh inactive.
Screening CC(=O)Nc1cccc(C(=O)/C=C/c2ccc(Br)cc2)c1 returned KKLEB tox inactive, TROY signal inh inactive, HIF-2a block 92, Peg3 promoter 101, CF NFkB inh 78, TWEAK-Fn14 inh 67, CF NFkB inh conf inactive, Mdm2-MdmX confirm 103, HIF-2a conf inactive and HIF-1a cs 105.
`COc1ccc(COCC(O)CN2CCN(S(=O)(=O)c3c(F)cccc3F)CC2)cc1OC` (configuration not stated) gave KKLEB tox inactive, TROY signal inh inactive, HIF-2a block inactive, Peg3 promoter inactive, CF NFkB inh inactive and TWEAK-Fn14 inh inactive.
Screening Cn1cncc1C(=O)c1ccccc1 returned KKLEB tox inactive, TROY signal inh inactive, HIF-2a block inactive, Peg3 promoter inactive, CF NFkB inh inactive and TWEAK-Fn14 inh inactive.
`CN(C)CCNC(=O)C(=O)c1c(-c2ccccc2)cc2ccccn12` gave KKLEB tox inactive, TROY signal inh inactive, HIF-2a block inactive, Peg3 promoter inactive, CF NFkB inh inactive and TWEAK-Fn14 inh inactive.
Screening COc1ccc(-c2cn[nH]c2-c2ccc(OCc3ccccc3)cc2O)cc1 returned KKLEB tox inactive, TROY signal inh inactive, HIF-2a block inactive, Peg3 promoter inactive, CF NFkB inh 70, TWEAK-Fn14 inh 63, CF NFkB inh conf 89 and Mdm2-MdmX confirm 90.
For Cc1cccc(/C=C(\c2nc3ccccc3[nH]2)S(=O)(=O)c2ccccc2)c1 the results were KKLEB tox inactive, TROY signal inh inactive, HIF-2a block 88, Peg3 promoter 112, CF NFkB inh 55, TWEAK-Fn14 inh 75, CF NFkB inh conf inactive, HIF-2a conf 92 and HIF-1a cs 105.
`C#CCN(C[C@@H]1[C@@H](OC(=O)NCc2ccco2)[C@@H](OC(=O)NCc2ccco2)Cn2c(=O)ccc(=O)n21)S(=O)(=O)c1ccc(C)cc1` gave KKLEB tox inactive, TROY signal inh inactive, HIF-2a block 43, Peg3 promoter 95, CF NFkB inh 66, TWEAK-Fn14 inh inactive, CF NFkB inh conf 52, HIF-2a conf 44 and HIF-1a cs 107.
`Cn1c(N)c(C(=O)CCl)c(=O)n(Cc2ccccc2)c1=O` gave KKLEB tox inactive, TROY signal inh inactive, HIF-2a block inactive, Peg3 promoter inactive, CF NFkB inh inactive and TWEAK-Fn14 inh inactive.
O=C(c1ccccc1)C(CCC(CN1CCOCC1)C(=O)c1ccccc1)CN1CCOCC1 (configuration not stated) was read as KKLEB tox inactive, TROY signal inh 51, HIF-2a block 76, Peg3 promoter 105, CF NFkB inh 84, TWEAK-Fn14 inh 85, CF NFkB inh conf inactive and Mdm2-MdmX confirm 92.
For Cc1c(NC(=O)/C(=C/c2cccs2)NC(=O)c2ccccc2)c(=O)n(-c2ccccc2)n1C the results were KKLEB tox inactive, TROY signal inh inactive, HIF-2a block inactive, Peg3 promoter inactive, CF NFkB inh inactive and TWEAK-Fn14 inh inactive.
Screening CCN(CC)S(=O)(=O)c1ccc(N2CCN(C)CC2)c(NC(=O)Nc2ccc(C)cc2)c1 returned KKLEB tox inactive, TROY signal inh inactive, HIF-2a block inactive, Peg3 promoter inactive, CF NFkB inh inactive and TWEAK-Fn14 inh inactive.
